esBAF inh – Bmi1 luciferase reporter increase in mESCs, primary screen, esBAF inhibitor project, mouse ES cells, Bmi1 luciferase knock-in, single point | 350,000 compounds, 2% hits | AID 602393, 2012 | 24 h; 100% = twice the neutral-well signal | reporter increase, % at 12.5 µM; in the data active = activation above about 40%; inconclusive = no clear call, values can overlap the other calls;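 also: 0% = median of the plate's neutral control wells and 100% = double that signal; a rise in the Bmi1 reporter signal indicates esBAF inhibition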
Statin myotox sup – suppressors of statin myotoxicity in C2C12 myotubes, primary screen, cell-based, single point, plate reader. AID 602340, 2012. rescue of ATP level, % at 7.49 µM. 330,000 compounds, 0.78% hits. C2C12 myotubes + simvastatin, ATP luminescence, 48 h; scaled: DMSO 0, geranylgeraniol control 100;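 active = mean ATP rescue above about 67%, or every replicate alone reaching that limit, limit read from the data, passing the limit was not always enough; inconclusive = no clear call, values can overlap the other calls; inactive = mean under the limit and some replicate under it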;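 also: myotubes were challenged with 10 µM simvastatin during compound exposure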
MITF act – activators of MITF-driven TRPM1 promoter reporter, primary screen, cell-based, SK-MEL-5, luciferase, single point | SK-MEL-5 TRPM1-promoter luciferase, 24 h; % of positive control, neutral wells = 0 | activation, % at 12.5 µM | 300,000 compounds, 0.75% hits;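 active = mean activation of at least 80% with every replicate also reaching 80%; inconclusive = mean reaches 80% but some replicate falls short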;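 also: 0% = neutral control wells and 100% = parthenolide positive control wells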
EBV LMP1 NFkB – EBV LMP1-driven NF-kappaB luciferase reporter inhibitors, primary screen, cell-based, luminescence, single point. LMP1-induced NF-kappaB luciferase reporter cells. AID 504558, 2011. inhibition, % at 12.5 µM. 350,000 compounds, 0.69% hits; in the data active = inhibition above about 41%; inconclusive = no clear call, values can overlap the other calls;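 also: 0% = neutral control wells and 100% = reference inhibitor control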
Wnt act – Wnt/beta-catenin pathway activators, primary screen, cell-based, plate reader, single point; Wnt/beta-catenin reporter cell assay, activator; activation, % at 9.35 µM; 300,000 compounds, 1.2% hits; in the data active = activation above about 30%, passing the limit was not always enough; inconclusive = no clear call, values can overlap the other calls;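 also: 0% = neutral control wells and 100% = positive control wells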
MITF TRPM1 inh – inhibitors of MITF-dependent TRPM1 promoter reporter, primary screen, cell-based, SK-MEL-5, single point, luciferase | SK-MEL-5 TRPM1 promoter luciferase, 24 h | inhibition, % at 12.5 µM | 330,000 compounds, 0.83% hits | AID 488899, 2010;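 active = mean inhibition across replicates of 60% or more, whatever share of single replicates reaches that level; inconclusive = some that reach 60%, reason not given; inactive = mean inhibition across replicates below 60%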
* marks the source's active call; other numbers are inactive results. Rows were chosen to be rich in hits. Some 4% of all compounds tested hit in one or more screens of this group.

For CCc1noc(C)c1C(=O)Nc1ccc(S(=O)(=O)N2CCCC(C)C2)cc1 (stereo not given) the results were Statin myotox sup 9, MITF act 0, EBV LMP1 NFkB 6, Wnt act 1 and MITF TRPM1 inh 3.
Cc1ccc(C)c(-c2csc(N)c2C(=O)OC(C)C)c1 was read as MITF act 2, EBV LMP1 NFkB -5 and MITF TRPM1 inh -2.
Cc1ccc(C(=O)NN2C(=O)C3C4c5ccccc5C(c5ccccc54)[C@@H]3C2=O)cc1 (stereo not given in full) was read as MITF act 16, EBV LMP1 NFkB -2 and MITF TRPM1 inh -10.
C[C@@H]1CCCCO[C@H](CN(C)Cc2ccncc2)[C@@H](C)CN([C@@H](C)CO)C(=O)c2cc(NC(=O)Nc3ccc4c(c3)OCO4)ccc2O1 was read as esBAF inh 1.
Screening COc1ccc(C2C(C(C)=O)=C(O)C(=O)N2c2ccc(Br)cn2)cc1 (stereo not given) returned esBAF inh 25, Statin myotox sup 136*, MITF act 10, EBV LMP1 NFkB 2 and MITF TRPM1 inh -7.
For COC(=O)c1ccc(C)c(NS(=O)(=O)c2ccc3c(c2)OCCO3)c1 the results were esBAF inh -7, Statin myotox sup 92*, MITF act -27 and EBV LMP1 NFkB 5.
Screening O=C(/C=C/C(=O)N1CCc2ccccc2C1)N1CCc2ccccc2C1 returned MITF act 9, EBV LMP1 NFkB 5, Wnt act 0 and MITF TRPM1 inh -9.
Screening Cc1cc(C)n(C(N)=NC(=O)c2ccc([N+](=O)[O-])cc2)n1 returned esBAF inh inconclusive, Statin myotox sup 0, MITF act 95*, EBV LMP1 NFkB -40, Wnt act 10 and MITF TRPM1 inh -88.
For O=[N+]([O-])c1ccc(N/N=C\c2cccn2-c2ccccc2)nc1 the results were esBAF inh -11, Statin myotox sup 27, MITF act 16, EBV LMP1 NFkB 7 and MITF TRPM1 inh -15.
For O=C(NC1CCN(C(=S)NCCc2ccccc2)CC1)C1CC1 the results were MITF act 9, EBV LMP1 NFkB 4, Wnt act 0 and MITF TRPM1 inh -6.
`O=C(CC(c1ccccc1O)N1CCCCC1)N1CCCCC1` (stereo not given) gave EBV LMP1 NFkB 3, Wnt act 39* and MITF TRPM1 inh -7.
For CCOc1ccc(NC(=O)c2ccc(Br)o2)c([N+](=O)[O-])c1 the results were esBAF inh 50*, Statin myotox sup -36, MITF act 45, EBV LMP1 NFkB -10, Wnt act -2 and MITF TRPM1 inh -50.
For CC1(C)CC(=O)C2=C(C1)c1c(ccc3ccccc13)NC2c1ccc(Br)o1 (stereo not given) the results were esBAF inh 22, Statin myotox sup 107*, MITF act -3, EBV LMP1 NFkB 15 and MITF TRPM1 inh 3.
COc1ccc(N(CC(=O)NC2CC3CCC2C3)S(=O)(=O)c2ccc(C)cc2)cc1Cl (stereo not given) was read as EBV LMP1 NFkB -8 and Wnt act 51*.
`Cc1ccc(C(=O)Cn2cnc3ccccc3c2=O)cc1` gave esBAF inh 56*, Statin myotox sup 9, MITF act 89*, EBV LMP1 NFkB -25, Wnt act 27 and MITF TRPM1 inh -88.
CCOc1cccc(-c2c(C(=O)N/N=C(\C)c3ccncc3)nnn2-c2nonc2N)c1 was read as esBAF inh 0, Statin myotox sup -1, MITF act -2, EBV LMP1 NFkB 4, Wnt act -1 and MITF TRPM1 inh 2.
Cc1c(C)c2ccc(OCC(=O)Nc3nccs3)cc2oc1=O was read as esBAF inh -45, Statin myotox sup 5, MITF act -11, EBV LMP1 NFkB 9, Wnt act 22 and MITF TRPM1 inh 14.
Screening COc1cccc(C(=O)COC(=O)c2cccs2)c1 returned esBAF inh 30, Statin myotox sup 10, MITF act 43, EBV LMP1 NFkB -10, Wnt act 39* and MITF TRPM1 inh -37.
`CCc1c(C)nc2ncnn2c1Nc1ccc(C(C)=O)cc1` gave esBAF inh 48*, Statin myotox sup -8, MITF act 33, EBV LMP1 NFkB -15, Wnt act 26 and MITF TRPM1 inh -31.
Screening Cc1cc(NC(=O)c2cccc(COc3ccc(Br)cc3)c2)no1 returned esBAF inh 10, Statin myotox sup -33, MITF act -6, EBV LMP1 NFkB 43*, Wnt act 5 and MITF TRPM1 inh 10.
Screening CS(=O)(=O)c1sc(C#N)c2c1C(=O)CC(c1ccccc1)C2 (stereo not given) returned EBV LMP1 NFkB 24, Wnt act -10 and MITF TRPM1 inh 87*.
Screening N/C(=N\OC(=O)c1ccc(F)cc1)c1ccccc1 returned esBAF inh 34, Statin myotox sup 8, MITF act 33, EBV LMP1 NFkB -38 and MITF TRPM1 inh -31.
For Cc1nc(N)sc1C(=O)Nc1ccccc1 the results were esBAF inh 19, Statin myotox sup -2, EBV LMP1 NFkB -5, Wnt act 1 and MITF TRPM1 inh -31.
CC(C)CC(NC(=O)/C(=C\c1ccco1)NC(=O)c1ccco1)C(=O)O (stereo not given) was read as esBAF inh -4, Statin myotox sup 5, EBV LMP1 NFkB -21, Wnt act 0 and MITF TRPM1 inh 0.
Screening O=C(Cn1c(=O)c2cccn2c2ccc(F)cc21)N1CCN(c2ccc(F)cc2)CC1 returned esBAF inh -2, Statin myotox sup 1, MITF act -12, EBV LMP1 NFkB -5, Wnt act -2 and MITF TRPM1 inh 10.
`C[C@H]1CN([C@@H](C)CO)C(=O)Cc2cc(NC(=O)Cc3cn(C)c4ccccc34)ccc2O[C@@H]1CN(C)Cc1ccc2c(c1)OCO2` gave esBAF inh -2 and Statin myotox sup -12.
For Cc1cc(C)n(-c2ccc3cccc(NS(C)(=O)=O)c3n2)n1 the results were esBAF inh 7, Statin myotox sup 22, MITF act -60, EBV LMP1 NFkB -6 and MITF TRPM1 inh 62*.
For COc1ccccc1C(NC(C)=O)c1cc(Cl)c2cccnc2c1O (stereo not given) the results were esBAF inh -17, Statin myotox sup 3, MITF act -9, EBV LMP1 NFkB 31, Wnt act -1 and MITF TRPM1 inh 11.
Screening Cc1ccc(NC(=O)COc2ccccc2C=O)cc1Cl returned esBAF inh 47*, Statin myotox sup -1, MITF act 54, EBV LMP1 NFkB -52, Wnt act 0 and MITF TRPM1 inh -51.
